Several values for one entry are separate records, joined by “and”; a condition that tells them apart may be missing. Identical values can stand only once. Some structures have more than one record in an assay (separate samples or runs), and their calls can disagree. Activity calls are given as the source filed them. Cut-off read from the data, not from the text of the source: active = remaining activity below about 50%; inactive = the rest.
Molecular target: Phospholipase D2 (Homo sapiens) (UniProt O14939)
Sequence (O14939 whole entry, looked up): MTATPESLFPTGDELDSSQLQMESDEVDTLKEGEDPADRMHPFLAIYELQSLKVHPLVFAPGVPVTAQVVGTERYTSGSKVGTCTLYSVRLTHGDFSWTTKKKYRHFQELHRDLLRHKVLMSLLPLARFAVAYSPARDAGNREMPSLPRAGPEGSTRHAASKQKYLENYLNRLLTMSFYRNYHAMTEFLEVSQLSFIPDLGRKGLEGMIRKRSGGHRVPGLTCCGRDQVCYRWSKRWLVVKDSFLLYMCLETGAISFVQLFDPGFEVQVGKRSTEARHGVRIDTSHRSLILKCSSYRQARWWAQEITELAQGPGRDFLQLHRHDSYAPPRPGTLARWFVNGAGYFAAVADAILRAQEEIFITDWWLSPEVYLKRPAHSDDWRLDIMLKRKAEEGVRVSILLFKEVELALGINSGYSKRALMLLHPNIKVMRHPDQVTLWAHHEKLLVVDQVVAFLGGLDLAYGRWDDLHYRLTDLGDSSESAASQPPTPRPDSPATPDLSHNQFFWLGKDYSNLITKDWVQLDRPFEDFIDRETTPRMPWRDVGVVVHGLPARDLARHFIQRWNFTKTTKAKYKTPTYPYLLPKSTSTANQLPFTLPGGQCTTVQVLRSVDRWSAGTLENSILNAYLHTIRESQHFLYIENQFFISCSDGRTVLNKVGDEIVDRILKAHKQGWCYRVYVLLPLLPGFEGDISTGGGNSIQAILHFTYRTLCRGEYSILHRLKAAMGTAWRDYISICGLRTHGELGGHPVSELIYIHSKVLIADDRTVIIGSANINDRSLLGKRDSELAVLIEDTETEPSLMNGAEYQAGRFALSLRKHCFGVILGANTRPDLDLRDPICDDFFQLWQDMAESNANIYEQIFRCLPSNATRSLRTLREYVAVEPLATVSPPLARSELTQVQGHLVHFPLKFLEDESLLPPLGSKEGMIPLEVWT
Sequence (O14939 whole entry, looked up): as above
Test: PLD2 inhibitors in cells, cell-based, HEK293, single concentration (AID 602143);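 note: tested at 200 nM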
Settings: HEK293 cellular PLD2 activity, percent of control; stronger effect = lower value

Structure (SMILES)	remaining activity
O=C(NCCN1CCC2(CC1)C(=O)NCN2c1ccc(F)c(F)c1)c1ccc(Cl)cc1	55.3% (inactive)
C[C@H](CN1CCC2(CC1)C(=O)NCN2c1ccccc1)NC(=O)c1ccc(F)cc1	81.7% (inactive)
Cc1ccccc1C(=O)NCCN1CCC2(CC1)C(=O)NCN2c1cccc(F)c1	115% (inactive)
O=C(NCCN1CCC2(CC1)C(=O)NCN2c1ccccc1)C(c1ccccc1)c1ccccc1	74.8% (inactive)
O=C(CCCl)NCCN1CCC2(CC1)C(=O)NCN2c1cccc(F)c1	87.1% (inactive)
O=C(NCCN1CCC2(CC1)C(=O)NCN2c1cccc(F)c1)c1cc(C(F)(F)F)ccc1C(F)(F)F	87.9% (inactive)
O=C(c1ccc2ccccc2c1)N1CCCC1CN1CCC(n2c(=O)[nH]c3ccccc32)CC1 (stereo not given)	49.9% (active) and 63.2% (inactive)
C[C@@H](CN1CCC2(CC1)C(=O)NCN2c1ccccc1)NC(=O)[C@@H]1C[C@H]1c1ccccc1	75.9% (inactive)
O=C(NCCN1CCC2(CC1)C(=O)NCN2c1ccc(Br)cc1)c1cnc2ccccc2c1	48.6% (active)
O=C(NCCN1CCC2(CC1)C(=O)NCN2c1ccc(F)cc1)c1cc2cc(F)ccc2[nH]1	14.3% (active)
O=C(NCCN1CCC2(CC1)C(=O)NCN2c1cccc(F)c1)C12CC3CC(CC(C3)C1)C2	87.1% (inactive)
COc1ccc(CC(=O)NCCN2CCC3(CC2)C(=O)NCN3c2cccc(F)c2)cc1OC	102% (inactive) and 91.9% (inactive)
O=C(N[C@@H](Cc1ccccc1)CN1CCC2(CC1)C(=O)NCN2c1ccccc1)c1ccc(F)c(F)c1	102% (inactive)
O=C(C#Cc1ccccc1)NCCN1CCC2(CC1)C(=O)NCN2c1ccccc1	47.9% (active)
O=C(c1cnc2ccccc2c1)N1CC(N2CCC3(CC2)C(=O)NCN3c2ccccc2)C1	70% (inactive)
O=C(NCCN1CCC2(CC1)C(=O)NCN2c1ccc(F)c(F)c1)c1ccc(F)cc1	49.6% (active)
Cc1cccc(C(=O)NCCN2CCC3(CC2)C(=O)NCN3c2ccccc2)n1	89% (inactive)
C[C@H](CN1CCC2(CC1)C(=O)NCN2c1ccccc1)NC(=O)c1cc2cc(F)ccc2[nH]1	0% (active)

Structure (SMILES)	remaining activity
O=C(NCCN1CCC2(CC1)C(=O)NCN2c1ccccc1)c1ccc(-c2ccccc2)o1	50.1% (inactive)
O=C(NCCN1CCC2(CC1)C(=O)NCN2c1cccc(F)c1)c1ccc(Cl)cc1Cl	92.4% (inactive)
CC(C)[C@@H](CN1CCC2(CC1)C(=O)NCN2c1ccccc1)NC(=O)c1cnc2ccccc2c1	59.3% (inactive)
O=C(NCCN1CCC2(CC1)C(=O)NCN2c1ccccc1)c1cc(=O)c2cc(Br)ccc2o1	122% (inactive)
Cc1ccc(C(=O)NCCN2CCC3(CC2)C(=O)NCN3c2ccccc2)c(O)c1	85% (inactive)
O=C(NCCN1CCC2(CC1)C(=O)N(Cc1ccccc1)c1ccccc12)c1ccc2ccccc2c1	70.6% (inactive)
C[C@@H](CN1CCC2(CC1)C(=O)N(Cc1ccccc1)c1ccccc12)NC(=O)c1ccc2ccccc2c1	71.6% (inactive)
CCCCOc1ccc(C(=O)NCCN2CCC3(CC2)C(=O)NCN3c2cccc(F)c2)cc1	95.2% (inactive)
O=C(NCCN1CCC2(CC1)C(=O)NCN2c1ccccc1)c1ncccc1F	82.2% (inactive)
CCCCCC(=O)N(CCN1CCC2(CC1)C(=O)NCN2c1cccc(F)c1)C(=O)CCCCC	73.1% (inactive)
O=C(NCCCN1CCC2(CC1)C(=O)NCN2c1ccccc1)c1cnc2ccccc2c1	96.4% (inactive)
C[C@@H](CN1CCC2(CC1)C(=O)NCN2c1ccc(F)c(F)c1)NC(=O)c1cc2ccccc2[nH]1	0% (active)
O=C(NCCN1CCC2(CC1)C(=O)NCN2c1cccc(F)c1)c1ccc(OC(F)(F)F)cc1	78% (inactive)
O=C(NCCN1CCC2(CC1)C(=O)NCN2c1ccc(Cl)cc1)c1ccc(Cl)cc1	49% (active)
O=C(NCCN1CCC2(CC1)C(=O)NCN2c1ccccc1)c1cnco1	80.4% (inactive)
O=C(COCc1ccccc1)NCCN1CCC2(CC1)C(=O)NCN2c1cccc(F)c1	86.7% (inactive)
O=C(NCCN1CCC2(CC1)C(=O)NCN2c1ccc(F)cc1)c1cnc2ccccc2c1	24% (active)
